Source: PubChem
An excerpt weighted towards active compounds, which were near 2.5% of everything screened.
Bst PK mod – Pyruvate Kinase; purified pyruvate kinase, luminescence ATP production; ribose 5-phosphate activator present at AC10; AID 361, 2006; 51,000 compounds, 1.2% hits; Potency, µM; in the data active = potency below about 11 µM; inconclusive = mostly about 12 µM to 25 µM;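 the screen sought inhibitors and activators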;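 also: scaled between full activation by ribose 5 phosphate and full inhibition by luteolin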
FLuc inh – qHTS Assay for Inhibitors of Firefly Luciferase; 72,000 compounds, 2.2% hits; Potency, µM (highest dose often 57.1 µM), for the others: at the highest dose activity change, negative = inhibition, usual class: inhibitors; purified firefly luciferase, luminescence, 8 min; AID 411, 2009; active = well fitted inhibition curve with a large enough effect; inconclusive = small, poorly fitted or top-dose-only effect; also: nearly all actives have a fitted effect of over 40% in size
Target sequence (P08659 whole entry, looked up): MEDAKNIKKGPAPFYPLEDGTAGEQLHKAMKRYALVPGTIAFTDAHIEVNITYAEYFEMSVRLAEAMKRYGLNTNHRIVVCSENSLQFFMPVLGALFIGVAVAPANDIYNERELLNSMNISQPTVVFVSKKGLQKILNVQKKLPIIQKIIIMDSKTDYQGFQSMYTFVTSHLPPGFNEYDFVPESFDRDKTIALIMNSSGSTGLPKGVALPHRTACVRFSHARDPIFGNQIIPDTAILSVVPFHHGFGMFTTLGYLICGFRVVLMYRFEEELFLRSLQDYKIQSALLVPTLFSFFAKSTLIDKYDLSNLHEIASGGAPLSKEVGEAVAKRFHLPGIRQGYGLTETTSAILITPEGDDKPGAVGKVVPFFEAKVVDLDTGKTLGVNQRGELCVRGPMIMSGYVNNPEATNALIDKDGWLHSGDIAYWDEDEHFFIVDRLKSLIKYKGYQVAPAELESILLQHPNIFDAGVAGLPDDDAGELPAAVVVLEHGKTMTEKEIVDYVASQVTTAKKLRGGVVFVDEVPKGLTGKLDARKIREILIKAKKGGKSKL
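Here, luciferase activity is measured as luminescence following an 8 min room-temperature reaction at 10 uM ATP, pH 7.2. Every library sample is titrated.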
Numbers without * were called inactive; i = inactive; u = inconclusive; x = no result given; [ ] = remark or other dose. Unless noted, % is scaled to controls: 0 for no effect and ±100 for the full control effect; potency is read from the fitted curve at half-maximal effect.

SMILES	Bst PK mod	FLuc inh
COc1ccc(C(CNC(=O)c2cc(C)oc2C)N2CCOCC2)cc1 (centres undefined)	>57	2%
Cc1ccc(S(=O)(=O)NC2(C(F)(F)F)NC(=O)N(C)C2=O)cc1 (centres undefined)	>57	3%
c1ccc(OCCCc2nc(-c3ccccn3)no2)cc1	>57	-3%
N=C1C(c2ccccc2)=C(O)C2CCc3ccccc3N12 (centres undefined)	x	0%
c1ccc(-c2noc(-c3ccc4c(c3)OCO4)n2)nc1	0.86*	0.79µM*
O=C(Cn1cc2c(n1)CCCC2)N1CCCc2ccccc21	x	-1%
Cc1ccc(-c2cnc(-c3ccncc3)o2)cc1	x	13µM*
Nc1cccc(-c2nc3ccc(N)cc3s2)c1	0.71*	1µM*
CCOc1ccc(C(=O)COC(=O)CC)cc1	x	16µM*
CCOc1ccc(NC(=O)c2cccnc2C(=O)O)cc1	x	-9%
CN(c1ccc(O)cc1)c1nc(-c2ccccc2)cs1	u	13µM*
COc1cc2c(cc1NC(=O)c1ccco1)CCCC2	x	-19%
CC1CCN(C(=O)CN2C(=O)c3ccccc3S2(=O)=O)CC1	>57	0%
COc1cc(-c2noc(-c3ccco3)n2)cc(OC)c1OC	>57	-11%
COCCNS(=O)(=O)c1ccc(C2CNC(=O)C2)cc1 (centres undefined)	x	2%
CN=C(Nc1cc(C)nn1-c1ccccc1)c1ccccc1	>57	1%
Cc1cnc(NC(=O)COc2ccccc2Cl)s1	1.4*	1.3µM*
COC(=O)c1ccc(-c2nc(-c3ccc(Br)o3)no2)cc1	x	-7%
CCCCn1c(SCC(=O)OCC)nnc1-c1ccoc1C	>57	3%
CCn1c(C)nc2cc(C(=O)OC(C(F)(F)C(F)F)C(F)(F)C(F)F)ccc21	x	20µM*
Cc1cccc(NC(=O)CN2C(=O)COc3ccc(Cl)cc32)c1	>57	-2%
Cc1cc(NCCOCCO)n2ncc(-c3ccc(Cl)cc3)c2n1	6.7*	6.3µM*
CCS(=O)(=O)NCC(c1cccnc1)N1CCN(c2ccc(F)cc2)CC1 (centres undefined)	>57	-1%
CC(=NC1CCCC1)c1c(C)[nH]n(-c2nc3ccccc3s2)c1=O	i	13µM*
O=C(COc1ccccc1Cl)N1CCN(c2ncccn2)CC1	>57	0%
SMILES	Bst PK mod	FLuc inh
Cc1ccc(C(C)C)c(OCC(=O)Nc2ccc(Cl)cn2)c1	>57	2%
O=C(Nc1ccc(CN2CCOCC2)cc1)c1cccs1	x	25µM*
CCCN1C(=O)c2ccc(C(=O)Nc3nccs3)cc2C1=O	>57	13µM*
O=C(/C=C/Nc1ccc(F)c(Cl)c1)c1ccco1	i	16µM*
Nc1nc2nccc(-c3ccc(Cl)cc3)n2n1	6*	u
O=C(NO)C1CC2C=CC1C2 (centres undefined)	>57	1%
CC(C)c1ccc(NS(=O)(=O)c2ccc3[nH]cc(C(=O)N4CCC(C(N)=O)CC4)c(=O)c3c2)cc1	x	1%
NC(=O)CSc1oc(-c2ccc(F)cc2)nc1S(=O)(=O)c1ccccc1	>57	-8%
CC(C)CN1C(=O)c2ccc(C(=O)Nc3nccs3)cc2C1=O	x	13µM*
c1ccc2[nH]c(CN3CCCCCC3)nc2c1	>57	0%
CCCCC(CC)CNC(=O)CN(C)S(=O)(=O)c1cccc2nsnc12 (centres undefined)	>57	1%
Cn1cccc1-c1nc2ccc(NC(=O)c3cccs3)cc2[nH]1	i	-24%
CC(=O)c1cccc(NC(=O)Nc2cccnc2)c1	>57	-25%
COc1ccc(NC(=O)c2c(F)c(F)c(F)c(F)c2F)cc1Cl	>57	1%
Cc1ccc(-c2noc(CCC(=O)Nc3cccc(C#N)c3)n2)cc1	>57	-4%
CCn1c(SCC(=O)O)nnc1-c1cc2c(C)nn(-c3ccccc3)c2s1	i	25µM*
CCOC(=O)C1CCCN(C(=O)Cn2sc3nc(C)cc(C)c3c2=O)C1 (centres undefined)	x	13µM*
COc1ccc(NC(=O)Nc2nccs2)cc1	i	13µM*
COc1ccc(-c2nc(-c3cccc(C)c3)no2)cc1OC	>57	-12%
CCOc1ccc(CCNC(=O)C2CCCN(c3nn4c(=O)cc(C)nc4s3)C2)cc1 (centres undefined)	>57	0%
NC(=O)CSc1nc2c(sc3ccccc32)c(=O)n1CCCN1CCOCC1	x	-3%
CCNC(=O)c1c(C)nc2ccccn12	x	0%
COCc1cc(C)nc2sc(C(=O)Nc3nccs3)c(N)c12	x	-13%
CC(=O)Oc1ccc(N2C(=O)CC(N3CCOCC3)C2=O)cc1 (centres undefined)	x	1%
CC[N+](CC)(CC)CC	x	-1%
SMILES	Bst PK mod	FLuc inh
CN(C)c1nc2c(c(=O)n(C)c(=O)n2C)n1CC(=O)c1cccs1	>57	1%
COc1cccc(-c2noc(-c3cccnc3)n2)c1	x	13µM*
Cc1nn2c(-c3ccc(Cl)cc3)nnc2s1	u	-2%[25.5 µM]
CSc1nc2ccc(NC(=O)C3CC(=O)N(Cc4ccco4)C3)cc2s1 (centres undefined)	x	-4%
c1ccc(SC(Sc2ccccc2)c2ccc3c(c2)OCO3)cc1	x	1%[11.4 µM]
Clc1ccc(CSc2ncn[nH]2)cc1	x	-1%
CCc1nn2cc(-c3ccccc3)nc2s1	2.4*	1.6µM*
CCn1c(C)csc1=NC(=O)c1ccccc1O	i	13µM*
Cc1ccc(-c2cc3c(nn2)-c2ccccc2C3=O)cc1	x	0.25µM*
COc1ccc(NC(=O)c2cccs2)cc1OC	>57	-10%
Nn1c(Nc2ccccc2)nc2ccccc2c1=O	x	0%
COC(=O)c1[nH]c2cc(OC)c(OC)cc2c1NC(=O)c1cccc(OC)c1	i	7.9µM*
Cc1ccc(NC(=O)N2CCC(C(=O)NCc3ccccc3)CC2)cc1	>57	0%
Cc1nnc(NC(=O)CSC2CCCCC2)s1	x	1%
O=C(Nc1ccc(-c2nc3ccccc3[nH]2)cc1)C1CCCO1 (centres undefined)	3.2*	2.5µM*
Cc1cc(C)n(C(=O)Cc2cn3ccsc3n2)n1	>57	2%
O=C(Nc1ccc(CN2CCOCC2)cc1)c1cc2ccccc2o1	i	13µM*
COc1ccc(N(CC(O)Cn2nnc3ccccc32)S(=O)(=O)c2ccc(C)cc2)cc1 (centres undefined)	5.7*	2%
O=C(C1CCN(c2nnc(N3CCCC3=O)s2)CC1)N1CCN(Cc2ccc3c(c2)OCO3)CC1	>57	0%
COc1cc(-c2nnn(CC#N)n2)ccc1OCc1ccccc1	x	-5%
CC(C)Cc1nc(N2CCN(C(=O)Cc3ccccc3)CC2)c(C#N)c2c1COC(C)(C)C2	>11	0%[25.5 µM]
COc1cccc(NC(=O)Nc2cccs2)c1	i	16µM*
O=C(CN1C(=O)COc2ccc(Cl)cc21)Nc1ccc2c(c1)OCCO2	3.6*	-2%
COc1ccc(-c2nc(-c3ccccc3OC)no2)cc1OC	i	16µM*
Cc1cnn(C(=S)NCC2CCCO2)c1 (centres undefined)	>57	-1%
SMILES	Bst PK mod	FLuc inh
O=c1/c(=C\c2ccc3c(c2)OCO3)sc2n1CCCN=2	u	13µM*
COc1ccc(C(=O)Nc2nccs2)cc1OC	x	-7%
CCNc1oc(-c2cccc3ccccc23)nc1C#N	>57	-7%
Cc1ccc(-n2c(-c3ccncc3)nnc2-c2ccco2)cc1	>57	2%
COc1ccc(CNC(=O)Nc2ccc(OC)cc2)cc1	>57	0%
COC(=O)CNc1c(-c2ccccn2)nc2ccc(Br)cn12	u	13µM*
Cc1ccc(S(=O)(=O)c2cc3c(=O)n4cccc(C)c4nc3n(Cc3ccco3)c2=N)cc1C	>57	0%
